# Laboratory results reported in the supplement of paper PMC6555819.
# Columns and labels:
# Test in all cases: PBM binding z-score (relative to random genomic background probes); higher = stronger binding; sequences stand for … in GC…GCGATTGACAGCGTAGAATGAAGG
# [1] = tested on: PPARg:RXRa DBDmut IVT, anti-RXR (DBD mutation: RXRa K156A/R161A, NR concentration 270 nM, RXRa partner concentration 90 nM)
# Summary of the method: (§1)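 For binding z-scores, the reference was random background probes on custom Agilent 4×180K protein-binding microarrays. These arrays were incubated 1 h with ligand-free nuclear receptor dimers in PBS pH 7.4, 2% milk, 0.02% Triton X-100, 1 mM DTT, 0.2 mg/mL BSA and 0.4 mg/ml salmon testes DNA. Fluorescence was scanned after antibody detection of each partner (one per run) and regression-normalized.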
# [2] = tested on: PPARg:RXRa IVT, anti-PPARg (NR concentration 270 nM, RXRa partner concentration 90 nM)
# Summary of the method: as §1
# [3] = tested on: PPARg DBDmut:RXRa IVT, anti-PPARg (DBD mutation: PPARg1 K132A/R137A, NR concentration 270 nM, RXRa partner concentration 90 nM)
# Summary of the method: as §1
# [4] = tested on: PPARg DBDmut IVT, anti-PPARg (DBD mutation: PPARg1 K132A/R137A, NR concentration 270 nM)
# Summary of the method: as §1
# [5] = tested on: PPARg homodimer (NR concentration 180 nM)
# Summary of the method: as §1
# [6] = tested on: PXR:RXRa (NR concentration 270 nM, RXRa partner concentration 90 nM)
# Summary of the method: as §1
# [7] = tested on: PXR homodimer (NR concentration 270 nM)
# Summary of the method: as §1
# [8] = tested on: RARa:RXR (NR concentration 270 nM, RXRa partner concentration 90 nM)
# Summary of the method: as §1
# [9] = tested on: RARa homodimer (NR concentration 270 nM)
# Summary of the method: as §1
# [10] = tested on: RARb:RXRa (NR concentration 270 nM, RXRa partner concentration 90 nM)
# Summary of the method: as §1
Sequence,PBM binding z-score [1],PBM binding z-score [2],PBM binding z-score [3],PBM binding z-score [4],PBM binding z-score [5],PBM binding z-score [6],PBM binding z-score [7],PBM binding z-score [8],PBM binding z-score [9],PBM binding z-score [10]
CCTGCTAGGTCATGGTCAACTAATCTACAGTATG,4.88,4.48,0.715,0.58,1.66,1.82,-0.415,2.94,0.861,4.06
CCTAGTTGGTGAAGGTCACACACGCTATAGGTAC,1.01,2.4,1.24,0.782,2.47,3.34,1.34,3.61,1.61,3.74
CCTTACGGGTCAAGGTTATAGTACGGGTGGTACG,1.4,3.68,0.554,-0.326,2.79,3.75,0.673,4.68,1.47,4.18
CGTCCAATGTCAAAGGTCAGTGAAGAGATGACGG,0.671,3.16,0.777,0.834,4.53,4.53,0.54,6.27,2,4.36
TCGAGTAGGTTACCAATGGGGCACTCAGCTTTCT,3.78,3.08,-0.534,0.223,-0.453,0.0109,-0.848,0.158,-0.688,0.948
CCTTACGGGTCACTCCAGGTTATAGGATCGGAGT,2.49,4,0.265,0.385,1.86,5.21,0.588,4.1,0.817,3.8
CCGACTGGGGCGGAAAGGTTACCATACCATCCGG,-0.0321,0.59,-0.91,-0.926,0.423,1.17,-0.39,1.96,-0.133,1.43
TAGCCTAGGTCAGATCGGGCCATTATACGCTATA,0.579,1.34,-0.598,-0.774,0.357,2.69,-0.448,1.33,-0.736,2.84
CGTCCAATGTCAGAGAGGTCAGTGAATGCCGAGT,0.575,1.22,-0.469,-0.584,3.15,3.48,2.28,3.16,1.47,3.42
GTACGAAGGTGAATAGGTCGTTGATGAGTAGGCG,1.5,2.19,-0.159,-0.129,0.859,0.754,-0.215,1.75,0.356,2.01
TCTTGTAGATCAACATGAGGTTAAGAAAGATCGA,1.66,1.07,1.29,1.12,-0.107,1.22,-0.155,1.53,0.226,0.619
TAGCCTAGGTCAGATCGGGCCACTATACGCTATA,0.727,1.46,-0.3,-0.905,0.204,1.73,-0.326,1.39,-0.348,3.01
TCTATTAGGTGAAGGGCAACCGACGAGTCCGTTT,5.49,4.75,1.19,0.901,1.58,0.47,0.805,0.687,0.733,2
AATACACGGTCACTAGGCCAGAGTAGGTACGAAT,2.08,3.87,1.22,1.13,0.988,0.0441,-0.0687,0.462,0.429,2.77
CCTACTGGCCCAAAGGTCATTGATTCCAATGCTC,0.578,3.61,-0.204,-0.16,2.07,5,0.894,4.8,1.12,4.44
AGAATGAGGTTATACGAAGATCAGGGAAGAAAGT,2.26,2.05,0.807,0.512,0.484,1.04,0.292,1.61,0.714,1.3
TCTCGGAGGACACGAAGATCAGAGCTTTCCAGAG,1.06,-0.251,-1.11,-0.408,-0.646,-0.151,-0.592,0.08,-0.514,1.21
GCGTCTGGGGCAAAGCAGGTTACCATAAGGTTGG,3.3,2.33,-0.833,-1.14,0.154,0.372,-0.589,0.843,-1.37,1.17
TCATATAGTTAAACAGGTGAAAGTCCGTAAGTTA,2.65,1.54,1.36,1.6,1.34,0.848,0.543,1.2,1.91,0.698
TTTGCTAGGTCAACGATGGTCAGCTAATCTGCTA,4.45,5.11,0.599,0.434,0.874,1.46,-0.501,2.15,-0.298,4.13
GCTCGGAGGACAAGTTCAGAGCTTTGTCCGTAGA,-0.557,-0.546,-1.36,-1.47,-0.526,0.977,0.281,0.489,-1.39,1.92
CGAACTAGGTCAGAACAGGACAGTGAGGGATGAT,7.05,7.16,2.36,0.0779,0.578,0.829,0.211,1.06,0.238,2.94
GCTCGGAGGGCAAGGTCAGAGCTTTGTCCGTAGA,0.731,1.11,-2.58,-1.43,2.03,2.07,-0.437,2.52,-0.775,3.76
CAAACTAGGTCACCGGAAGGTCAAAGGCCGCATG,8.46,8.84,4.26,3.71,5.53,5.83,1.1,7.5,1.75,5.35
